The campaign covered roughly 5,500 compounds. About 2,000 (36%) were called active. Another 18% or so got no clear call; they are omitted. Rule as the data show it: active = normalized growth mostly below about 0.91 (no sharp cut-off); inconclusive = no clear call, values can overlap the other calls; inactive = mostly above about 0.92. This is one part of the list.
Assay: chemical genetic growth profiling, strain panel (AID 1159580);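 also: tested at 20 µM; growth read once vehicle control cultures reached saturation at 30 °C; 1 = growth at the plate median or of vehicle wells; lower values mean less growth of the strain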
Conditions: growth OD

Measured: normalized growth

NC(=O)NCCCC(N)C(=O)O (configuration not stated)
inactive: S. cerevisiae deletion strains, locus YJR075W, strain HOC1, hits give low values 1.03 | S. cerevisiae deletion strains, locus YKL009W, strain mrt4, hits give low values 0.984 | S. cerevisiae deletion strains, locus YKL068W, hits give low values 0.999 | S. cerevisiae deletion strains, locus YKL085W, strain MDH1 (second series), hits give low values 1 | S. cerevisiae deletion strains, locus YKL085W, strain MDH1, hits give low values 1 | S. cerevisiae deletion strains, locus YKL160W, strain elf1, hits give low values 0.979 | S. cerevisiae deletion strains, locus YKL190W, strain CNB1, hits give low values 1.02 | S. cerevisiae deletion strains, locus YKR001C, strain vps1, hits give low values 1 | S. cerevisiae deletion strains, locus YKR026C, strain gcn3, hits give low values 1 | S. cerevisiae deletion strains, locus YKR091W, strain srl3, hits give low values 0.997 | S. cerevisiae deletion strains, locus YLL001W, strain dnm1, hits give low values 1 | S. cerevisiae deletion strains, locus YLL026W, hits give low values 1.01 | S. cerevisiae deletion strains, locus YLL041C, strain sdh2, hits give low values 0.987 | S. cerevisiae deletion strains, locus YLR027C, strain aat2, hits give low values 0.996 | S. cerevisiae deletion strains, locus YLR039C, strain RIC1, hits give low values 1.03 | S. cerevisiae deletion strains, locus YLR058C, strain SHM2, hits give low values 1.02 | S. cerevisiae deletion strains, locus YLR102C, strain apc9, hits give low values 0.997 | S. cerevisiae deletion strains, locus YLR113W, strain HOG1, hits give low values 1.02 | S. cerevisiae deletion strains, locus YLR221C, strain rsa3, hits give low values 0.971 | S. cerevisiae deletion strains, locus YLR258W, strain gsy2, hits give low values 1.03 | S. cerevisiae deletion strains, locus YLR262C, strain YPT6 (second series), hits give low values 1 | S. cerevisiae deletion strains, locus YLR262C, strain YPT6, hits give low values 1.04 | S. cerevisiae deletion strains, locus YLR268W, strain sec22, hits give low values 0.989 | S. cerevisiae deletion strains, locus YLR320W, strain mms22, hits give low values 1.03 | S. cerevisiae deletion strains, locus YLR330W, strain CHS5, hits give low values 1.01 | S. cerevisiae deletion strains, locus YLR342W, strain FKS1 (second series), hits give low values 1.01 | S. cerevisiae deletion strains, locus YLR342W, strain FKS1, hits give low values 1.01 | S. cerevisiae deletion strains, locus YLR357W, strain rsc2, hits give low values 1.01 | S. cerevisiae deletion strains, locus YLR370C, strain arc18, hits give low values 0.987 | S. cerevisiae deletion strains, locus YLR371W, strain rom2, hits give low values 0.995 | S. cerevisiae deletion strains, locus YLR384C, strain iki3, hits give low values 1 | S. cerevisiae deletion strains, locus YLR418C, strain cdc73, hits give low values 0.989 | S. cerevisiae deletion strains, locus YML016C, strain PPZ1, hits give low values 1.02 | S. cerevisiae deletion strains, locus YML032C, strain rad52, hits give low values 0.999 | S. cerevisiae deletion strains, locus YML120C, strain ndi1, hits give low values 0.962 | S. cerevisiae deletion strains, locus YML124C, strain tub3, hits give low values 0.989 | S. cerevisiae deletion strains, locus YMR058W, strain fet3, hits give low values 0.983 | S. cerevisiae deletion strains, locus YMR078C, strain ctf18, hits give low values 0.992 | S. cerevisiae deletion strains, locus YMR125W, strain sto1, hits give low values 1.01 | S. cerevisiae deletion strains, locus YMR129W, hits give low values 0.991 | S. cerevisiae deletion strains, locus YMR205C, strain PFK2, hits give low values 1.05 | S. cerevisiae deletion strains, locus YMR223W, strain ubp8, hits give low values 0.998 | S. cerevisiae deletion strains, locus YMR231W, strain pep5, hits give low values 1.01 | S. cerevisiae deletion strains, locus YMR263W, strain SAP30, hits give low values 1.02 | S. cerevisiae deletion strains, locus YMR307W, strain GAS1, hits give low values 1.02 | S. cerevisiae deletion strains, locus YNL067W, strain RPL9B, hits give low values 1.04 | S. cerevisiae deletion strains, locus YNL071W, strain lat1, hits give low values 0.999 | S. cerevisiae deletion strains, locus YNL128W, strain TEP1, hits give low values 1.04 | S. cerevisiae deletion strains, locus YNL153C, strain GIM3, hits give low values 1.02 | S. cerevisiae deletion strains, locus YNL183C, strain NPR1, hits give low values 0.963 | S. cerevisiae deletion strains, locus YNL209W, strain ssb2, hits give low values 1 | S. cerevisiae deletion strains, locus YNL233W, strain BNI4, hits give low values 1.02 | S. cerevisiae deletion strains, locus YNL248C, strain rpa49, hits give low values 0.941 | S. cerevisiae deletion strains, locus YNL250W, strain rad50, hits give low values 1 | S. cerevisiae deletion strains, locus YNL271C, strain bni1, hits give low values 0.992 | S. cerevisiae deletion strains, locus YNL298W, strain CLA4, hits give low values 1.01 | S. cerevisiae deletion strains, locus YNL307C, strain MCK1, hits give low values 0.981 | S. cerevisiae deletion strains, locus YNL322C, strain KRE1 (second series), hits give low values 0.988 | S. cerevisiae deletion strains, locus YNL322C, strain KRE1, hits give low values 1.02 | S. cerevisiae deletion strains, locus YNR049C, strain mso1, hits give low values 1 | S. cerevisiae deletion strains, locus YNR052C, strain pop2, hits give low values 1 | S. cerevisiae deletion strains, locus YOL006C, strain TOP1, hits give low values 1.04 | S. cerevisiae deletion strains, locus YOL012C, strain htz1 1.42 | S. cerevisiae deletion strains, locus YOL147C, strain pex11, hits give low values 0.994 | S. cerevisiae deletion strains, locus YOR001W, strain rrp6, hits give low values 0.958 | S. cerevisiae deletion strains, locus YOR061W, strain CKA2, hits give low values 1.03 | S. cerevisiae deletion strains, locus YOR069W, strain VPS5, hits give low values 1.01 | S. cerevisiae deletion strains, locus YOR070C, strain gyp1, hits give low values 0.999 | S. cerevisiae deletion strains, locus YOR080W, strain dia2, hits give low values 1.01 | S. cerevisiae deletion strains, locus YOR083W, strain WHI5, hits give low values 0.958 | S. cerevisiae deletion strains, locus YOR106W, strain vam3, hits give low values 0.978 | S. cerevisiae deletion strains, locus YOR136W, strain idh2, hits give low values 0.988 | S. cerevisiae deletion strains, locus YOR144C, strain elg1, hits give low values 0.993 | S. cerevisiae deletion strains, locus YOR184W, strain ser1, hits give low values 0.99 | S. cerevisiae deletion strains, locus YOR231W, strain MKK1, hits give low values 0.991 | S. cerevisiae deletion strains, locus YOR265W, strain rbl2, hits give low values 0.998 | S. cerevisiae deletion strains, locus YOR270C, strain vph1, hits give low values 0.964 | S. cerevisiae deletion strains, locus YOR290C, strain snf2, hits give low values 1 | S. cerevisiae deletion strains, locus YOR316C, strain cot1, hits give low values 0.996 | S. cerevisiae deletion strains, locus YPL051W, strain arl3, hits give low values 0.981 | S. cerevisiae deletion strains, locus YPL055C, strain LGE1, hits give low values 1.07 | S. cerevisiae deletion strains, locus YPL078C, strain atp4, hits give low values 0.949 | S. cerevisiae deletion strains, locus YPL106C, strain sse1, hits give low values 1.03 | S. cerevisiae deletion strains, locus YPL240C, strain hsp82, hits give low values 0.988 | S. cerevisiae deletion strains, locus YPL241C, strain CIN2, hits give low values 1.01 | S. cerevisiae deletion strains, locus YPL256C, strain CLN2, hits give low values 0.988 | S. cerevisiae deletion strains, locus YPR119W, strain clb2, hits give low values 0.995 | S. cerevisiae deletion strains, locus YPR141C, strain kar3, hits give low values 1 | S. cerevisiae deletion strains, locus YPR163C, strain tif3, hits give low values 0.989 | S. cerevisiae deletion strains, locus YPR167C, strain met16, hits give low values 0.995 | S. cerevisiae deletion strains, strain wtn01, hits give low values 0.986 | S. cerevisiae strains, strain wild type, hits give low values 1.01

From PubChem BioAssay AID1159580 (chemical genetic matrix, 2015)
